This note sets out measurements from PubChem BioAssay (NCI).

Test systems include T-47D breast; BT-549 breast; MDA-MB-435 melanoma; SW-620 colon; MCF7 breast; HCT-116 colon; HCC-2998 colon; KM12 colon.
Experiment in all cases: NCI-60 one-dose screen, 48 h (100 = growth as untreated, 0 = no growth, -100 = all killed)
Holding throughout (conditions): 10 µM unless noted

SMILES strings stand for the structures. This is part of a sample that, as a whole, favours compounds with a hit. Of some 83,000 tested, about 20% had one in any assay.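 Single-dose data. Exposure time 48 hours. Values below 10 considered active.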 Unmarked numbers belong to inactive results. Activity calls are given as the source filed them.

Regarding `Cc1ccc(CSC(=N)N)cc1C`, the growth with T-47D breast was 108%; in the experiment on BT-549 breast, 98.1%; in the experiment on MDA-MB-435 melanoma, 112%; with SW-620 colon, 102%; in the experiment on MCF7 breast it was 101%; in the experiment on HCT-116 colon, 105%. For the same molecule, the figures for the growth in the experiment on HCC-2998 colon and in the experiment with KM12 colon were 100% and 107%, respectively.

For the molecule `Cc1ccc(S(=O)(=O)NC(=O)n2cc(-c3ccncc3)c(-c3ccc(Cl)c(O)c3)n2)cc1`, the growth with T-47D breast is 108%; in the experiment on BT-549 breast, 106%; in the experiment on MDA-MB-435 melanoma, 82.2%; with SW-620 colon, 131%; in the experiment on MCF7 breast, 124%; in the experiment with HCT-116 colon, 96%. Further, the growth in the experiment with KM12 colon was 118%.

Regarding `O=C(Nc1ccc2c(c1)OCCO2)C(=O)c1c[nH]c2ccccc12`, the growth in the experiment on T-47D breast was 42.7%; in the experiment with BT-549 breast, 44.2%; with MDA-MB-435 melanoma, -29.1% (active); in the experiment on SW-620 colon, 18%; in the experiment on MCF7 breast, 18.4%; in the experiment with HCT-116 colon it was 14.7%. Besides, the growth in the experiment on KM12 colon was 10.8%.

For `Cc1nc2cncc(C#Cc3cncc(C(=O)Nc4ccc(CN5CCN(C)CC5)c(C(F)(F)F)c4)c3)c2nc1C`, the growth in the experiment with T-47D breast was 26.6%; in the experiment with BT-549 breast it was 37.6%; in the experiment on MDA-MB-435 melanoma it was -1.99% (active); with SW-620 colon it was 1.45% (active); with HCT-116 colon, 5.45% (active); in the experiment on HCC-2998 colon, 30.7%. The growth with KM12 colon was 3.08% (active).

In the case of `FC(F)(F)c1ccccc1-c1cn2c(ccc3ccccc32)n1`, the growth was 104% with T-47D breast; 80.8% in the experiment with BT-549 breast; -25.3% (active) in the experiment with MDA-MB-435 melanoma; 44.2% in the experiment with SW-620 colon; 74.9% in the experiment with HCT-116 colon; 99.2% with HCC-2998 colon. Moreover, the growth in the experiment on KM12 colon is 87%.

Consider `O=[N+]([O-])c1cccc(-c2nc3sccn3c2-c2ccnc(NCCCNS(=O)(=O)c3ccc(C(F)(F)F)cc3)n2)c1`, for which the growth in the experiment with T-47D breast is -1.61% (active); in the experiment on BT-549 breast, 30.3%; with MDA-MB-435 melanoma, 18.4%; in the experiment with SW-620 colon it was 66.6%; with HCT-116 colon, 30.5%; with HCC-2998 colon it was 52.9%. Moreover, the growth in the experiment with KM12 colon was 23.9%.

Take `Cc1ccc2[nH]c(=O)c3c(c2c1)Oc1ncn2nc(-c4ccco4)nc2c1C3c1ccc(Cl)cc1` (stereo unspecified): the growth in the experiment with T-47D breast is 89.4%; in the experiment on BT-549 breast it was 91.4%; in the experiment with MDA-MB-435 melanoma it was 98.5%; in the experiment with SW-620 colon it was 99%; in the experiment on MCF7 breast it was 86.7%; in the experiment with HCT-116 colon, 89.6%. Besides, the results for the growth in the experiment with HCC-2998 colon and in the experiment with KM12 colon were 98.1% and 99.4%, respectively.

For `CCCCN(CCCC)C(=N)c1ccnc2ccccc12`, the growth in the experiment with T-47D breast is 118%; in the experiment with BT-549 breast, 120%; in the experiment with MDA-MB-435 melanoma, 105%; with SW-620 colon, 100%; with HCT-116 colon it was 104%; in the experiment with HCC-2998 colon, 102%.

In the case of `CO[C@H]1NC(=O)N(S(=O)(=O)c2ccc(Cl)cc2)[C@@H]1OC`, the growth in the experiment with T-47D breast is 105%; in the experiment on BT-549 breast, 108%; with MDA-MB-435 melanoma it was 97.3%; in the experiment on SW-620 colon it was 108%; with HCT-116 colon, 110%; in the experiment on HCC-2998 colon, 110%. The growth in the experiment with KM12 colon was 103%.

For the molecule `O=C1CS/C(=N\Nc2cc(=O)[nH]c3ccccc23)N1c1ccccc1`, the growth in the experiment on T-47D breast was 89.6%; with BT-549 breast, 95.3%; in the experiment on MDA-MB-435 melanoma, 82.9%; in the experiment with SW-620 colon, 92.9%; in the experiment on MCF7 breast it was 92%; in the experiment on HCT-116 colon, 89.7%. Besides, the values for the growth in the experiment on HCC-2998 colon and in the experiment on KM12 colon were 96% and 98.8%, respectively.

With `CCCCOc1ccc(/C=C2/SC(N3CCCC3)=NC2=O)cc1`, the growth with T-47D breast is 65.9%; with BT-549 breast it was 90.9%; in the experiment with MDA-MB-435 melanoma it was 95.6%; with SW-620 colon it was 99.9%; with MCF7 breast, 107%; in the experiment on HCT-116 colon, 92.2%. The growth is 109% in the experiment with HCC-2998 colon and 99.5% with KM12 colon.

As for `COc1ccc2c(c1)[nH]c(=O)c1c3cc(C)c(C)cc3cn21`, the growth was -24.4% (active) with T-47D breast; 0.0621% (active) with BT-549 breast; -60.8% (active) in the experiment with MDA-MB-435 melanoma; -52.8% (active) in the experiment on SW-620 colon; 3.58% (active) in the experiment on MCF7 breast; -35.9% (active) in the experiment on HCT-116 colon. Also, the growth in the experiment with HCC-2998 colon was 15.7%; with KM12 colon, -87.7% (active).

Take `CCOC(=O)c1ccc(NC(=O)N2CC(C)OC(C)C2)cc1` (stereo unspecified): the growth with T-47D breast was 94.4%; in the experiment with BT-549 breast, 97.8%; in the experiment with MDA-MB-435 melanoma, 105%; in the experiment with SW-620 colon, 106%; with HCT-116 colon it was 102%; with HCC-2998 colon, 105%. Further, the growth with KM12 colon is 108%.

Take `O=C(O)C1CCCCN1c1nc(Cl)nc(Cl)n1` (stereo unspecified): the growth was 99% in the experiment with T-47D breast; 103% with BT-549 breast; 101% in the experiment on SW-620 colon; 100% with MCF7 breast; 111% with HCT-116 colon; 101% with HCC-2998 colon. Also, the growth in the experiment on KM12 colon was 111%.

As to `COc1ccc(S(=O)(=O)n2cc(C(=O)C(=O)Nc3ccncc3)c3ccccc32)cc1F`, the growth was 67.9% with T-47D breast; 77% in the experiment with BT-549 breast; 58% in the experiment with MDA-MB-435 melanoma; 83.3% with SW-620 colon; 69.5% in the experiment with HCT-116 colon; 73.5% in the experiment with HCC-2998 colon. Moreover, the growth in the experiment on KM12 colon was 75%.

Take `Cc1nn(-c2ccc(Cl)cc2)c2ncnc(N/N=C/c3cccc([N+](=O)[O-])c3)c12`: the growth with T-47D breast is 101%; with BT-549 breast, 106%; with MDA-MB-435 melanoma, 97.1%; with SW-620 colon it was 88.9%; in the experiment with HCT-116 colon, 104%; in the experiment with HCC-2998 colon, 94.8%. The growth with KM12 colon is 66.5%.
